Test results published in PubChem BioAssay (Tox21).
Inconclusive results are not listed. Activity calls are given as the source filed them. The call rests on the fitted dose curve; in most records, active means well fitted curve in the direction sought with a large enough effect in the repeat runs; inconclusive means weak or mixed curves; inactive means no such curve, though single readings can be large; an effect the other way counts as inactive or inconclusive.

Tests used:
[1] = molecular target: Nuclear receptor subfamily 1 group I member 2 (Homo sapiens) (UniProt O75469); experiment: Human pregnane X receptor (PXR) small molecule agonists, qHTS assay (AID 1346982); conditions: PXR-Luc HepG2, CYP3A4 luciferase reporter, 24 h; series mostly up to 92.4 µM; further: nearly all actives have a fitted effect of over 35% in size; further: potency means the concentration at half of the fitted maximal effect
Summary of the method: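 Agonist mode: luminescence from ONE-Glo after 24 h compound exposure at 37C in HepG2 cells carrying hPXR-responsive CYP3A4 luciferase, plated in charcoal-stripped serum medium 5 h beforehand.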

[2] = molecular target: Nuclear receptor subfamily 1 group I member 2 (Rattus norvegicus) (UniProt Q9R1A7); experiment: Rat pregnane X receptor (rPXR) activation by small molecules, qHTS assay (AID 1346983); conditions: rPXR luciferase reporter cells, One-Glo luminescence, 24 h; max activation: active compounds read high; further: nearly all actives have a fitted effect of over 20% in size
Summary of the method: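 Cell-based rPXR activation assay: rPXR cells, 2,000 per well, rested 5hr at 37 C, then exposed to compounds in DMSO for 24 hr at 37 C. Luciferase activity read by One-Glo luminescence after 30 min at room temperature.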

[3] = molecular target: Nuclear receptor subfamily 1 group I member 2 (Homo sapiens) (UniProt O75469); experiment: CYP3A4 induction through human pregnane X receptor (PXR) by small molecules, qHTS assay (AID 1346984); conditions: DPX-2 HepG2 PXR, CYP3A4-luciferin luminescence, 24 h; series mostly up to 46.1 µM; further: nearly all actives have a fitted effect of over 40% in size
Summary of the method: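 Read-out is luminescence after One-Glo addition, following a 3 hr, 37C incubation with Luciferin-IPA CYP3A4 substrate (3uM final). Before that, compounds were on DPX-2 cells (HepG2 co-transfected with PXR element plus CYP3A4-promoter luciferase) for 24 hr at 37C.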

[4] = molecular target: Nuclear receptor subfamily 1 group I member 2 (Homo sapiens) (UniProt O75469); experiment: Human pregnane X receptor (PXR) activation by small molecules, qHTS assay (AID 1346985); conditions: DPX-2 HepG2 CYP3A4-luciferase, 24 h; series mostly up to 38.3 µM; further: nearly all actives have a fitted effect of over 40% in size
Summary of the method: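 DPX-2 cells (HepG2 co-transfected with a PXR response element and a CYP3A4-promoter luciferase construct) were seeded at 2,000 per well, rested 5 hr at 37C, then exposed to DMSO-dissolved compounds for 24 hr. Activation was read as luciferase luminescence.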

[5] = molecular target: Cytochrome P450 2D6 (Homo sapiens) (UniProt P10635); experiment: Cytochrome P450 Family 2 Subfamily D Member 6 (CYP2D6) small molecule antagonists: luciferase reporter qHTS assay (AID 1671196); conditions: P450-Glo CYP2D6 enzyme assay, luciferin luminescence, 1 h; series mostly up to 115 µM; further: nearly all actives have a fitted effect of over 50% in size; further: potency means the concentration at half of the fitted maximal effect
Summary of the method: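 CYP2D6 activity was followed as luminescence from its luciferin product after a 1 h NADPH-driven reaction at room temperature. Enzyme-substrate mix and compound were pre-incubated for 10 min, and the signal was read 20 min after adding detection reagent.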

[6] = molecular target: Cytochrome P450 1A2 (Homo sapiens) (UniProt P05177); experiment: Cytochrome P450 Family 1 Subfamily A Member 2 (CYP1A2) small molecule antagonists: luciferase reporter qHTS assay (AID 1671199); conditions: P450-Glo CYP1A2 enzyme, luciferin luminescence, 1 h; series mostly up to 115 µM; further: nearly all actives have a fitted effect of over 50% in size; further: potency means the concentration at half of the fitted maximal effect
Summary of the method: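 Luminescence from luciferin formed by CYP1A2 from a proluciferin substrate, read 20 min after detection reagent. Compound was pre-incubated 10 min with enzyme-substrate, and reaction started with NADPH regeneration solution for 1 h at room temperature; furafylline control.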

[7] = molecular target: Voltage-gated inwardly rectifying potassium channel KCNH2 (Homo sapiens) (UniProt Q12809); experiment: Human Ether-a-go-go-Related Gene (hERG) channel small molecule antagonists: fluorescence cell-based qHTS assay (AID 1671200); conditions: hERG-U2OS cells, FluxOR thallium flux fluorescence; series mostly up to 76.8 µM;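 further: hERG-expressing U2OS cells given a thallium stimulus after FluxOR II dye loading; nearly all actives have a fitted effect of over 50% in size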
Summary of the method: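 Channel function was assessed by thallium flux. Cells seeded the previous day and kept at 37 C took up FluxOR II dye over 1 h in the dark at room temperature, then sat another 10 min before stimulation.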

[8] = molecular target: Cytochrome P450 3A4 (Homo sapiens) (UniProt P08684); experiment: Cytochrome P450 Family 3 Subfamily A Member 4 (CYP3A4) small molecule antagonists: luciferase reporter qHTS assay (AID 1671201); conditions: P450-Glo CYP3A4 enzyme, luciferin luminescence, 1 h; series mostly up to 115 µM; further: nearly all actives have a fitted effect of over 50% in size; further: potency means the concentration at half of the fitted maximal effect
Summary of the method: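 Compounds in DMSO were pin-transferred onto CYP3A4 enzyme-substrate mix and held 10 min at room temperature. NADPH regenerating solution started the reaction for 1 h; luciferin detection reagent stopped it, and luminescence was read after 20 min.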

[9] = Caspase-3/7 induction in CHO-K1 cells by small molecules, qHTS cell viability counter screen (AID 1346979); conditions: CellTiter-Fluor fluorescence, 17 h; series mostly up to 92.4 µM; further: nearly all actives have a fitted effect of over 35% in size; further: potency means the concentration at half of the fitted maximal effect
Summary of the method: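 Cells (CHO-K1, wild type) are plated at 1,500 per well and incubated 5hr. Test compounds in DMSO are then pinned in, followed by 16hr at 37C and 5% CO2. Viability is read by CellTiter-Fluor fluorescence after 1hr.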

[10] = molecular target: Cytochrome P450 2C19 (Homo sapiens) (UniProt P33261); experiment: Cytochrome P450 Family 2 Subfamily C Member 19 (CYP2C19) small molecule antagonists: luciferase reporter qHTS assay (AID 1671197); conditions: P450-Glo CYP2C19 enzyme, luciferin luminescence, 1 h; series mostly up to 115 µM; further: nearly all actives have a fitted effect of over 65% in size; further: potency means the concentration at half of the fitted maximal effect
Summary of the method: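 P450-Glo CYP2C19 system: enzyme-substrate mix with compound 10 min at room temperature, then NADPH regeneration solution, 1 h at 37C. Proluciferin-to-luciferin conversion detected by luminescence after 20 min with detection reagent; ketoconazole as positive control.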

[11] = molecular target: Cytochrome P450 2C9 (Homo sapiens) (UniProt P11712); experiment: Cytochrome P450 Family 2 Subfamily C Member 9 (CYP2C9) small molecule antagonists: luciferase reporter qHTS assay (AID 1671198); conditions: P450-Glo CYP2C9 enzyme assay, luciferin luminescence; series mostly up to 115 µM; further: nearly all actives have a fitted effect of over 50% in size; further: potency means the concentration at half of the fitted maximal effect
Summary of the method: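 P450-Glo proluciferin substrate with CYP2C9 enzyme; 10 min RT preincubation, then NADPH regeneration 1 h at 37C; luciferin detection reagent 20 min RT, luminescence in relative luminescence units.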

[12] = Caspase-3/7 induction in CHO-K1 cells by small molecules, qHTS assay (AID 1346980); conditions: CHO-K1 caspase-3/7 induction, Caspase-Glo luminescence, 17 h; series mostly up to 92.4 µM; further: nearly all actives have a fitted effect of over 15% in size
Summary of the method: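 Wild-type CHO-K1 cells exposed to compounds for 17hr at 37 C, 5% CO2. Caspase-3/7 activity then measured by Caspase-Glo 3/7 luminescence after 30min at room temperature.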

[13] = Caspase-3/7 induction in HepG2 cells by small molecules, qHTS cell viability counter screen (AID 1346981); conditions: CellTiter-Fluor fluorescence, 17 h; series mostly up to 92.4 µM; further: nearly all actives have a fitted effect of over 30% in size; further: potency means the concentration at half of the fitted maximal effect
Summary of the method: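 CellTiter-Fluor fluorescence measured viability in the same wells used for Caspase-Glo 3/7. HepG2 (wild type) at 2,000 cells/well were pre-incubated 5 hr, dosed, and given reagent at 16 hr, with 1 hr further at 37C.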
On the % scale 0 is the no-effect control and ±100 the full control effect.

Voltage-gated inwardly rectifying potassium channel KCNH2 (Homo sapiens), sequence (Q12809 whole entry, looked up): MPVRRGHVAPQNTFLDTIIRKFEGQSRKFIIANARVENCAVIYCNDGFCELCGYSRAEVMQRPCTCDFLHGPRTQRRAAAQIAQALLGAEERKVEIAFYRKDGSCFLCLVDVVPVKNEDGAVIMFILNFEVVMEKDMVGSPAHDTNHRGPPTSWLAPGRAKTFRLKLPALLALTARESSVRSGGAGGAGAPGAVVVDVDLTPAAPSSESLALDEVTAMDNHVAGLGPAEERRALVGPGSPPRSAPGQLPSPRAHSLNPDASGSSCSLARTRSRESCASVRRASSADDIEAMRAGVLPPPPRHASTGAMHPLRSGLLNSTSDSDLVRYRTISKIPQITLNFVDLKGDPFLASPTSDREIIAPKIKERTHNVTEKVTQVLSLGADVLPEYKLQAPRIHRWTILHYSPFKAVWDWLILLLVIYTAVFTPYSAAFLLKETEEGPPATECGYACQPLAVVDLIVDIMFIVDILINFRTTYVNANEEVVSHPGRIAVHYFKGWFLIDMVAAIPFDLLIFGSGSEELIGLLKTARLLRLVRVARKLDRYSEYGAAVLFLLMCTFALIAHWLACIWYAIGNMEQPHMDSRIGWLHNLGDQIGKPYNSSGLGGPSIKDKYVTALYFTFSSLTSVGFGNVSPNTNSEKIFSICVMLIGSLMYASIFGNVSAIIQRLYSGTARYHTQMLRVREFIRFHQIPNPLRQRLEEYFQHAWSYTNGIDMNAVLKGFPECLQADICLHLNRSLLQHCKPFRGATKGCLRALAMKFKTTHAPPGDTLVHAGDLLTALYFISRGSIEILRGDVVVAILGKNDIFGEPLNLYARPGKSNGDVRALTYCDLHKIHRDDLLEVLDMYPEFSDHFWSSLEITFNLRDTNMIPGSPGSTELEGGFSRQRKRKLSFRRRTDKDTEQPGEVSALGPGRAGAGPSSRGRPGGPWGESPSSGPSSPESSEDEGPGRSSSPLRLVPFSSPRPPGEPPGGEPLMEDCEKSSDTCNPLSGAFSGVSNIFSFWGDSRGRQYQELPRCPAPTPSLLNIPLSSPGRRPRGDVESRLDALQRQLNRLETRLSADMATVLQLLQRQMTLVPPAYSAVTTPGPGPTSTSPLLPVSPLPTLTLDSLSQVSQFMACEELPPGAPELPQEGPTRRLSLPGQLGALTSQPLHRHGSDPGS
Nuclear receptor subfamily 1 group I member 2 (Rattus norvegicus), sequence (Q9R1A7 whole entry, looked up): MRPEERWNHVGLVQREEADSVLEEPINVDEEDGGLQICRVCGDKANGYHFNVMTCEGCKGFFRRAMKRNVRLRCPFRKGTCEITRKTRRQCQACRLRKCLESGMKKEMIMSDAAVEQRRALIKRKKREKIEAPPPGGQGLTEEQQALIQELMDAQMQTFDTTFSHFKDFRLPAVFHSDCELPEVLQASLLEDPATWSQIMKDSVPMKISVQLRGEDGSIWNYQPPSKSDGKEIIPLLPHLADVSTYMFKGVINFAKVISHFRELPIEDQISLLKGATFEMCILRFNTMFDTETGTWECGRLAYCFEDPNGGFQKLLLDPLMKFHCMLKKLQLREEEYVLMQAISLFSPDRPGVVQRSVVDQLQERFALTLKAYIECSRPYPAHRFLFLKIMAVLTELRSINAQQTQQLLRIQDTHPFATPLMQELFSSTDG
Cytochrome P450 1A2 (Homo sapiens), sequence (P05177 whole entry, looked up): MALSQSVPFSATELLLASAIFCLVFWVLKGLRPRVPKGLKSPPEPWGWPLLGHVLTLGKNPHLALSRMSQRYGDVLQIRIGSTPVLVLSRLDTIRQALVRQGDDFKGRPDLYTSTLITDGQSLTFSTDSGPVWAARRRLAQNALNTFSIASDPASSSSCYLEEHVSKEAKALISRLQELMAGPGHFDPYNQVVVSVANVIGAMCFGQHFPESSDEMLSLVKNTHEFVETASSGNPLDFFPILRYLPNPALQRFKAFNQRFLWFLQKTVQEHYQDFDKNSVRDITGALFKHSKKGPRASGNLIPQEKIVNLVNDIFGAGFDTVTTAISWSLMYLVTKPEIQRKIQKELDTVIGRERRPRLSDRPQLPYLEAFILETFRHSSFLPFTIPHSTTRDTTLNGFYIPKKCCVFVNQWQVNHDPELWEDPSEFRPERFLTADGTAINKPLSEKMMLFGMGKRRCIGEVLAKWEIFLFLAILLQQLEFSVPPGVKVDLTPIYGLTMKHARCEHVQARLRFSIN
Cytochrome P450 2D6 (Homo sapiens), sequence (P10635 whole entry, looked up): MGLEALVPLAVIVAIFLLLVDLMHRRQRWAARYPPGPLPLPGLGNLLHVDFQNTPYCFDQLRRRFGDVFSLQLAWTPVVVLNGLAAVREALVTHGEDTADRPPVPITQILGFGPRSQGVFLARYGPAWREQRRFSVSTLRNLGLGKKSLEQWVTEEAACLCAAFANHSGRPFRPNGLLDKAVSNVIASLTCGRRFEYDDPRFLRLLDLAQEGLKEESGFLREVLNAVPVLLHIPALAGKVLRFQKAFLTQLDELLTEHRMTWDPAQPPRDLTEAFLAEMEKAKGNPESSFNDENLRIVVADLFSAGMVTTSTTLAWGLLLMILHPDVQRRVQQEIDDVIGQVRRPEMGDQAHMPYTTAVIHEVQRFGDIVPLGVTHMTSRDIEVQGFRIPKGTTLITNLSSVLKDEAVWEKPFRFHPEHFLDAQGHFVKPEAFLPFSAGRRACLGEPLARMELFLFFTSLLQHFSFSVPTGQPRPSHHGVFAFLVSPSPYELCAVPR
Cytochrome P450 3A4 (Homo sapiens), sequence (P08684 whole entry, looked up): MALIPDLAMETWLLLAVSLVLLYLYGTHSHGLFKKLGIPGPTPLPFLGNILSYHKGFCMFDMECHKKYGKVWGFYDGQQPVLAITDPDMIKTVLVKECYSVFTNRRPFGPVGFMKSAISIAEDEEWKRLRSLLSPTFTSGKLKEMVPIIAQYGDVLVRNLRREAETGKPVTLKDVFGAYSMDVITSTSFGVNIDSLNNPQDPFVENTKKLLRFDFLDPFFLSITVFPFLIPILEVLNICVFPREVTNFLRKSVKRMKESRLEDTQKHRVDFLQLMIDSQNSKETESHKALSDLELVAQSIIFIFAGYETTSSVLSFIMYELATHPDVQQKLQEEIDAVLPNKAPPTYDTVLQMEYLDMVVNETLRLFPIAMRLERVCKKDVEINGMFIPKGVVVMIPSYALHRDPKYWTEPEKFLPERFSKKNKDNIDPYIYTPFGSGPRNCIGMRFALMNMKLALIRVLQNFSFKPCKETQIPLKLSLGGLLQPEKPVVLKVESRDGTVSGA
Cytochrome P450 2C9 (Homo sapiens), sequence (P11712 whole entry, looked up): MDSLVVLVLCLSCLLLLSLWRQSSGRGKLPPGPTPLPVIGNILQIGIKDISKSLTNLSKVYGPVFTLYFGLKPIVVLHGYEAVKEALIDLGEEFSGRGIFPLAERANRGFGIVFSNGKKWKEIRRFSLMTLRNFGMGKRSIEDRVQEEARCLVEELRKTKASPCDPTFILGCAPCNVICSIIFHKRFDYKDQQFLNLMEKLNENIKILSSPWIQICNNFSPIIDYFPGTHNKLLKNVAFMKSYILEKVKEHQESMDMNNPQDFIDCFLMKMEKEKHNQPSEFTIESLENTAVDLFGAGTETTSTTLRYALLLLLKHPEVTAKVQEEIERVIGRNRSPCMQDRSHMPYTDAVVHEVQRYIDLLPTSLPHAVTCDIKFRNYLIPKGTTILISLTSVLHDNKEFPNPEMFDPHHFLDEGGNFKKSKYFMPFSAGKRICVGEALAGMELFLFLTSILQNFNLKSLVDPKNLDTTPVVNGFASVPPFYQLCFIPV
Cytochrome P450 2C19 (Homo sapiens), sequence (P33261 whole entry, looked up): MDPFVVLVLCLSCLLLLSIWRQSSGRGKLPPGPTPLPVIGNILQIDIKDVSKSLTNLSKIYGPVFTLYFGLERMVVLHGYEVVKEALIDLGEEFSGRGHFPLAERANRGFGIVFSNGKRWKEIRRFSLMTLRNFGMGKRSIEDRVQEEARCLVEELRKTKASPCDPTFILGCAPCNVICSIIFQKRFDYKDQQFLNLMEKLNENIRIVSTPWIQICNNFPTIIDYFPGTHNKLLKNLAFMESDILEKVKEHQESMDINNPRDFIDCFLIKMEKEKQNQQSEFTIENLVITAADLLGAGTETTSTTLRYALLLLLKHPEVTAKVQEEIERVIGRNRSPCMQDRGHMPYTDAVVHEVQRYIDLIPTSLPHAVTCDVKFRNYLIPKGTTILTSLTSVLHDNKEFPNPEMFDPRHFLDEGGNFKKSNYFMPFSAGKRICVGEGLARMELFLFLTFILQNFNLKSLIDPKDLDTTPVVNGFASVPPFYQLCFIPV
Nuclear receptor subfamily 1 group I member 2 (Homo sapiens), sequence (O75469 whole entry, looked up): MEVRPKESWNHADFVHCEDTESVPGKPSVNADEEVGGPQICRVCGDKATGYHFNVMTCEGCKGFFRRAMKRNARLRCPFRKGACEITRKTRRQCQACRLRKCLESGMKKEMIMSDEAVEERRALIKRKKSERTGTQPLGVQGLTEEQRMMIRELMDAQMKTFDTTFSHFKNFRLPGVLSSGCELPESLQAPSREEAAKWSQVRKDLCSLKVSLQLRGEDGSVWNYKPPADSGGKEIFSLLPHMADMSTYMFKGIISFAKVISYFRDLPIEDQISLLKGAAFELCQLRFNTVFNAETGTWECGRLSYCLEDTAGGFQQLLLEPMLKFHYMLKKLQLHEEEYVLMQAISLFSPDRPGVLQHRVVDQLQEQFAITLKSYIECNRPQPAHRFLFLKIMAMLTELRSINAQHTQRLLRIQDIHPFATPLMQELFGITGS

C[C@H](CCC(=O)O)[C@H]1CC[C@H]2[C@@H]3[C@H](O)C[C@@H]4C[C@H](O)CC[C@]4(C)[C@H]3CC[C@]12C
inactive: Potency [1] | max activation [2] -0.524% | Potency [3] | Potency [4] | Potency [7] | Potency [8]
active: Potency [5] 56.6 µM | Potency [6] 31.8 µM

Cc1cc(O)ccc1N
active: Potency [9] 61.4 µM | Potency [1] 61.4 µM | Potency [5] 20.1 µM | Potency [10] 17.9 µM | Potency [11] 20.1 µM | Potency [6] 17.9 µM | Potency [8] 11.3 µM

C#CCOC(=O)[C@@H](C)Oc1ccc(Oc2ncc(Cl)cc2F)cc1
active: Potency [10] 17.7 µM | Potency [11] 31.6 µM | Potency [6] 5 µM
inactive: Potency [9] | Potency [12] | Potency [13]

Cc1nc2ccccc2n1Cc1ccc(Cl)cc1
inactive: Potency [12] | Potency [13] | max activation [2] -21.8% | Potency [3] | Potency [4] | Potency [7]
active: Potency [9] 7.5 µM | Potency [5] 15.5 µM | Potency [10] 3.09 µM | Potency [11] 13.8 µM | Potency [6] 7.23 µM

NC(N)=NN=C(/C=C/c1ccc([N+](=O)[O-])o1)/C=C/c1ccc([N+](=O)[O-])o1
inactive: max activation [2] -21.7% | Potency [3] | Potency [4]
active: Potency [9] 5.31 µM | Potency [13] 8.41 µM | Potency [1] 2.66 µM | Potency [5] 15.5 µM | Potency [10] 3.89 µM | Potency [11] 24.5 µM

O=C(O)Cc1cc(I)c(Oc2ccc(O)c(I)c2)c(I)c1
inactive: Potency [9] | Potency [13] | max activation [2] -1.77% | Potency [7]

CCCCCCOC(=O)CCC
inactive: Potency [9] | Potency [12] | Potency [13] | Potency [1] | Potency [5] | Potency [10] | Potency [11] | Potency [6] | Potency [7] | Potency [8]

CC1=CCC(C(C)C)C=C1 (stereo not drawn)
inactive: Potency [9] | Potency [12] | Potency [13] | Potency [7]
active: Potency [1] 30.6 µM | Potency [5] 71 µM | Potency [10] 79.6 µM | Potency [11] 50.2 µM | Potency [8] 25.2 µM

Oc1ccc(Cc2ccccc2)cc1
inactive: Potency [12] | Potency [13] | Potency [7] | Potency [8]
active: Potency [1] 56.6 µM | Potency [10] 20.8 µM | Potency [11] 65.7 µM

CC(C)CCCC(C)CCO (stereo not drawn)
inactive: Potency [9] | Potency [12] | Potency [13] | Potency [1] | Potency [5] | Potency [10] | Potency [6] | Potency [7] | Potency [8]

O=C(O)COC(=O)Cc1ccccc1Nc1c(Cl)cccc1Cl
inactive: Potency [12] | Potency [13] | Potency [1] | max activation [2] -0.166% | Potency [3] | Potency [4] | Potency [5] | Potency [10] | Potency [6] | Potency [7] | Potency [8]
active: Potency [11] 13.8 µM

Nc1nc(N)c(-c2ccccc2)s1
active: Potency [6] 30.9 µM
inactive: Potency [12] | Potency [13] | Potency [1] | max activation [2] -3.93% | Potency [3] | Potency [4] | Potency [5] | Potency [10] | Potency [11] | Potency [7]
